# ChEMBL document CHEMBL4888484, “Replenishing the malaria drug discovery pipeline: Screening and hit evaluation of the MMV Hit Generation Library 1 (HGL1) against asexual blood stage Plasmodium falciparum ,using a nano luciferase reporter read-out” (2022)
# “And” between values parts separate entries of the source, which are not always exact repeats. Equal entries are not always repeated. Out of some 150,000 compounds screened, about 540 (0.36%) showed an effect of 50% or more. What follows is part of a selection rich in strong results, with near analogues and random picks from the rest.
# System: Plasmodium falciparum
# Experiment: Primary screen in NF54 nanoGlo assay, in single point, at 2uM, 72h; a lower Z score goes with more inhibition
# Format: functional, Erythrocyte
# Details: timepoint 72 hour
Structure (SMILES),% Inhibition,Z score,% Inhibition (2 µM)
CCc1nc2cc(N3CCC(C(=O)NCc4cc(F)cc(F)c4)CC3)cnc2nc1CC,-5%,0.82,
Cn1cccc1CCC(=O)NCCc1noc(C2CC2)n1,-5%,0.69,
Cc1nc(N2CCCC2)nc(C)c1NC(=O)c1cccc(F)c1,-5%,0.84,
O=C(CCC(=O)c1ccc2c(c1)OCCCO2)NCc1ccccc1,-7%,1.26,
COc1ccc(CC(=O)N2CC3(C[C@H](N4CCCCC4)CO3)C2)cc1,-5%,0.75,
COC1CCCC1NC(=O)Nc1ncc(Br)cc1C (stereo unspecified),74%,-9.34,
Cc1cccc(Cn2c(C(=O)Nc3ccccc3)cc3cc(NC(=O)C4CCC4)ccc32)c1,13%,-2.41,
COc1cccc(-c2nc(C)c(C(=O)Nc3n[nH]c(CC(C)C)n3)s2)c1,,,82% and 77%
CCOC1CC(NCc2c[nH]nc2-c2cccnc2)C12CCC2 (stereo unspecified),-10%,1.18,
Cc1cc(=O)[nH]c(-n2nc(C3CC3)cc2NC(=O)C(c2ccccc2)c2ccccc2)n1,86%,-11.5,
O=C(NCC(O)c1ccccc1Cl)C1CCCN1 (stereo unspecified),1%,-0.1,
CCc1cc2c(N3CC(c4ncc(C5CC5)cn4)C3)ncnc2s1,0%,-0.06,
CC(C)(C)OC(=O)C1C[C@@H](N)[C@@H](n2cc(C(C)(C)C)nn2)C1 (stereo partly specified),-7%,1.24,
O=C(Nc1cnc2c(c1)COCC2)c1cccc(OC(F)F)c1,-1%,0.19,
O=C(Nc1nc(C(=O)N2CCN(c3ncccn3)CC2)co1)c1ccsc1,-2%,0.31,
COc1cc2c(cc1-c1nccn1Cc1noc(C(C)C)n1)OCO2,5%,-0.45,
CCc1onc(C)c1NCc1cnc(C(C)(C)C)s1,34%,0.74,
O=C1C2C3C=CC(C3=C3CCCCC3)C2C(=O)N1c1cccc(Cl)c1 (stereo unspecified),51%,-1.24,
Cc1ccc(Nc2ccc(N3CCNCC3)nn2)nc1,47%,-6.37,
O=C(NCCOc1ccccc1)NCCOc1ccccc1,1%,-0.22,
c1ccn2cc(Cc3nc(C4CC4)cs3)nc2c1,5%,-0.54,
OCCN(CCO)C[C@H](O)COc1c(Br)cc(Br)cc1Br,-7%,1.05,
COc1ccc(CN(Cc2ccco2)C(=O)c2cccc(F)c2)cc1OS(=O)(=O)c1ccc(F)cc1,-33%,2.87,
CC1(C)CCC(Nc2ccc(C(N)=O)nn2)CC1,77%,-11.08,
Cc1ccc(Cl)cc1N1CCN(C(=O)N2CCC(C)CC2)CC1,0%,-0.01,
Cc1noc2ncnc(N3CCC4(CC3)CC(=O)N(Cc3ccccc3)C4)c12,-6%,0.71,

Structure (SMILES),% Inhibition,Z score,% Inhibition (2 µM)
CCOc1ccc(-c2cn(Cc3ccncc3)nn2)cc1Cl,-10%,2.05,
COc1cccc([C@H]2C[C@H](N(C)C(=O)CCCC(F)(F)F)C2)c1,5%,-0.72,
Cc1cc(N2C[C@H]3CC[C@@H](C2)[C@H]3N(C)C)nc(Nc2cccc(O)c2)n1,77%,-8.01,
O=c1[nH]c2cc(Br)c(S(=O)(=O)Nc3cccnc3)cc2[nH]1,3%,-0.54,
Cc1cc(C)cc(-c2cc3nc(C)cc(N4CCC(C(=O)Nc5ccc(C)c(Cl)c5)CC4)n3n2)c1,36%,1.15,
CCS(=O)(=O)C1CCN(Cc2cn(-c3ccc(F)c(Cl)c3)nn2)CC1,8%,-0.85,
CC1(N2CCOCC2)CCN(c2ncc(C(F)(F)F)s2)CC1,-5%,0.84,
COc1ccc([C@@H](CC(=O)NCc2ccc(F)cc2)c2c[nH]c3ccccc23)c(OC)c1,3%,-0.42,
COc1ccccc1C(C)(C)c1noc([C@@]2(C)CCNC(=O)C2)n1,-3%,0.4,
O=C(c1cccc2cc[nH]c12)N1C[C@@H]2[C@H](C1)[C@H]1CC[C@@H]2O1,18%,-1.92,
O=C(CCn1cnc2cc(-c3noc(-c4ccccn4)n3)ccc21)N1CCOCC1,-9%,1.86,
COc1c2c(cc3c1[C@H](CC(=O)Cc1ccccc1)[N+](C)(C)CC3)OCO2,-1%,0.08,
CC1CCC(C(C)C)C(OC(=O)Cn2nnc(C(N)=O)n2)C1 (stereo unspecified),19%,-2.22,
CCc1c2c(=O)n(-c3nc4ccccc4s3)[nH]c2cc(=O)n1CCCN1CCOCC1,81%,-10.48,
Cc1ccc(C(=O)Nc2cc3c4c(c2)C2CCCC2CN4CC2CCCC32)cc1 (stereo unspecified),57%,-4.94,
CN(CC(C)(CO)CO)C(=O)c1ccsc1,6%,-0.9,
COc1cccc(NC(=O)C23CCCN2CCC3)c1,-8%,1.16,
CN(C)c1ccc(NC(=O)CCCc2ccc3[nH]c(=O)[nH]c3c2)nc1,0%,0.04,
CC(=O)N(CC[C@]1(Cc2ccccc2Cl)CCOC(C)(C)C1)Cc1ccco1,32%,1.22,
COc1cccc(C(=O)N(Cc2ccc(C)cc2)c2cccc(CC(=O)N[C@@H](C)c3ccccc3)c2)c1,-8%,1.49,
Cc1ccc(-n2nc3c(=O)n([C@@H](C)C(=O)NCc4ccc(Cl)cc4)nc(C)c3c2C)cc1,10%,-1.13,
CC(C)c1ccc(CCCNS(N)(=O)=O)cc1,7%,-0.97,
Cc1nc(CNc2ccc(S(=O)(=O)CCO)cc2)cs1,-22%,4.06,
Cc1noc2ncnc(NC[C@](C)(O)c3cccc(F)c3)c12,-7%,1.41,
Cc1nn(C2CCCC2)c2nc(-c3cc(CN(C)C)cs3)[nH]c12,69%,-9.28,
